# Assay results published in PubChem BioAssay (NCATS).
# Values without a mark were called inactive. Results filed as inconclusive are left out. Calls of active or inactive are those of the source. Unless noted, the call rests on the fitted dose curve; in most records, active means well fitted curve in the direction sought with a large enough effect; inconclusive means small, poorly fitted or top-dose-only effect, or another doubt; inactive means no such curve, though single readings can be large; an effect the other way counts as inactive or inconclusive.
# What was measured:
# [1] = Cell Viability - LYMP2-011 (AID 969); further: potency means the concentration at half of the fitted maximal effect; nearly all actives have a fitted effect of over 60% in size
# In short: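 Cells seeded at 2500 per well rest 5 hr before compound addition, then incubate 24 hr at 37 C. CellTiter-Glo reagent is added for 30 min at room temperature before luminescence detection.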
# [2] = Cell Viability - LYMP2-013 (AID 970); further: potency means the concentration at half of the fitted maximal effect; nearly all actives have a fitted effect of over 55% in size
# In short: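 In complete culture medium, human lymphoblastoid cells were dosed for 24 hr at 37 C, with tetraoctylammonium bromide (6.4pM to 92 uM) as positive control. Viability reflects luciferase-based ATP signal; AC50 derived from concentration-response curves.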
# [3] = Cell Viability - LYMP2-015 (AID 971); further: potency means the concentration at half of the fitted maximal effect; nearly all actives have a fitted effect of over 55% in size
# In short: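 AC50 values reflect Hill-model fits of ATP-based luminescence (CellTiter-Glo) from a human lymphoblastoid line, 2500 cells/well, treated 24 hr at 37 C.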
# [4] = Cell Viability - LYMP2-017 (AID 972); further: potency means the concentration at half of the fitted maximal effect; nearly all actives have a fitted effect of over 55% in size
# In short: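 In this qHTS format, lymphoblastoid cells in complete medium receive test compound for a day at 37 C before ATP content is quantified by luciferase luminescence. Reported AC50 figures come from standard Hill-equation curve fitting.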
# [5] = Cell Viability - LYMP2-019 (AID 973); further: potency means the concentration at half of the fitted maximal effect; nearly all actives have a fitted effect of over 55% in size
# In short: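 AC50 values come from Hill-equation modelling of qHTS concentration-response curves, where viability is measured as luciferase-based ATP luminescence in the lymphoblastoid line after 24 hr compound exposure in complete culture medium.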
# [6] = Cell Viability - LYMP2-021 (AID 974)
# In short: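 In qHTS format, compounds are tested against 2500 lymphoblastoid cells per well for 24 h; viable cell number is inferred from ATP-driven luciferase light, and Hill-equation fitting yields AC50 values.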
# [7] = Cell Viability - LYMP2-023 (AID 975)
# In short: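 In this qHTS, ATP-based luciferase luminescence (CellTiter-Glo) is quantified in human lymphoblastoid cells after 24 hr compound treatment at 37 C; tetraoctylammonium bromide serves as positive control. Concentration-response curves are Hill-fitted to give AC50.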
# [8] = Cell Viability - LYMP2-025 (AID 976); further: potency means the concentration at half of the fitted maximal effect
# In short: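 Luminescent ATP readout after 24 hr treatment of a human lymphoblastoid line (LYMP2-025, 2500 cells/well, 37 C). Reagent developed 30 min at room temperature; AC50 fitted with the Hill equation.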
# [9] = Cell Viability - LYMP2-002 (AID 977);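 further: potency means the concentration at half of the fitted maximal effect; compound exposure lasted 24 h at 37 °C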
# In short: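 Human lymphoblastoid cells (2500/well) in complete medium were preincubated 5 hr at 37 C, then exposed to compounds for 24 hr at 37 C. Intracellular ATP was read by CellTiter-Glo luminescence; AC50 came from Hill-equation concentration-response fits.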
# [10] = Cell Viability - LYMP2-007 (AID 979);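 further: potency means the concentration at half of the fitted maximal effect; cells exposed to compound for 24 h before reading; nearly all actives have a fitted effect of over 60% in size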
# In short: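 Measured via luciferase-based ATP quantitation: lymphoblastoid cells, 24 hr compound exposure at 37 C, AC50 from Hill fits.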
# [11] = Cell Viability - LYMP2-008 (AID 980); further: potency means the concentration at half of the fitted maximal effect; nearly all actives have a fitted effect of over 60% in size
# In short: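 Measured: ATP-dependent luminescence, proportional to viable cell number, in human lymphoblastoid cells treated 24 hr with compound in complete culture medium. Values are AC50s from Hill-equation modelling of qHTS titrations.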
# [12] = Cell Viability - LYMP2-010 (AID 981)
# In short: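 This 24 hr viability screen uses LYMP2-010 lymphoblastoid cells, quantifies ATP via luciferase luminescence, and derives AC50 from Hill fits of qHTS concentration-response data.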
# [13] = Cell Viability - LYMP2-014 (AID 983); further: potency means the concentration at half of the fitted maximal effect; nearly all actives have a fitted effect of over 50% in size
# In short: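 Quantitative HTS in lymphoblastoid cells: 24 hr compound exposure, then CellTiter-Glo ATP luminescence. Positive control was tetraoctylammonium bromide, 6.4pM to 92 uM.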
# [14] = Cell Viability - LYMP2-016 (AID 984)
# In short: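 Acute toxicity in a Coriell human lymphoblastoid line is scored as loss of intracellular ATP over 24 h of treatment in complete medium. CellTiter-Glo signal is fitted across concentrations with the Hill equation to give AC50.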
# [15] = Cell Viability - LYMP2-018 (AID 985); further: potency means the concentration at half of the fitted maximal effect; nearly all actives have a fitted effect of over 50% in size
# In short: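 In this qHTS viability assay, cells are treated for 24 hr and cellular ATP is quantified by luciferase-based luminescence, with tetraoctylammonium bromide as positive control.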
# [16] = Cell Viability - LYMP2-020 (AID 986)
# In short: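 Cells at 2500 per well receive a 24 hr compound exposure at 37 C. Viability is measured as ATP-dependent luciferase luminescence, with AC50 modeled from qHTS concentration-response curves.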
# [17] = Cell Viability - LYMP2-022 (AID 987)
# In short: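 In this qHTS cytotoxicity screen, compound titrations were incubated 24 hr at 37 C with human lymphoblastoid cells in complete medium. Luciferase-based ATP luminescence provided the viability signal.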
# [18] = Cell Viability - LYMP2-024 (AID 988); further: potency means the concentration at half of the fitted maximal effect; nearly all actives have a fitted effect of over 60% in size
# In short: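 Cells at 2500 per well received compound for 24 hr after a 5 hr settling period. Viability was scored by CellTiter-Glo luminescence, with AC50 from Hill fits.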
# [19] = Cell Viability - LYMP2-026 (AID 989); further: potency means the concentration at half of the fitted maximal effect; nearly all actives have a fitted effect of over 50% in size
# In short: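 Acute toxicity screen in complete culture medium, with 24 hr compound exposure at 37 C. Viability read as cellular ATP via luciferase reaction, with tetraoctylammonium bromide (6.4pM to 92 uM) as positive control.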
# [20] = Cell Viability - LYMP1-002 - Assay at 24 hr (AID 993); further: potency means the concentration at half of the fitted maximal effect
# In short: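 Viability was judged from intracellular ATP using a luciferase read-out, following a 24-hour compound incubation at 37 C of lymphoblastoid cells seeded at 2500 per well. Concentration-response data were fitted to the Hill equation for AC50.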
# [21] = Cell Viability - LYMP1-002 - Assay at 40 hr (AID 994)
# In short: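 Concentration-dependent ATP loss after 40 hr treatment at 37 C defined toxicity; AC50 values were obtained by fitting the standard Hill equation.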
# [22] = target: Vitamin D3 receptor (Homo sapiens) (UniProt P11473); assay: qHTS assay for small molecule agonists of vitamin D receptor signaling (AID 588543; calls by dose curve;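 further: 0% = DMSO basal and 100% = reference agonist control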)
# In short: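 qHTS in agonist mode: compound titrations stimulate a VDR-driven β-lactamase reporter in HEK293T cells over 16 h at 37 °C. Response normalized to 50 nM 1α,25-dihydroxyvitamin D3 = 100%, DMSO = 0%; Hill fitting gives EC50 and maximal response.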
# [23] = target: Thyroid hormone receptor beta (Homo sapiens) (UniProt P10828); assay: qHTS assay for small molecule agonists of thyroid hormone receptor beta signaling (AID 588545; calls by dose curve;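 further: 0% = DMSO only and 100% = 10 nM T3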)
# In short: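 Beta-lactamase reporter activity under TR response element control is measured in HEK 293 cells after 18 hrs compound exposure. Signal is ratiometric CCF4 fluorescence, 460/530 nm.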
# [24] = target: Voltage-gated inwardly rectifying potassium channel KCNH2 (Homo sapiens) (UniProt Q12809); assay: qHTS Assay for Small Molecule Inhibitors of the Human hERG Channel Activity (AID 588834);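 further: U2OS cells transduced with hERG by BacMam; top concentration of the series differs between compounds; on the % scale 0 is the no-effect control and ±100 the full control effect; lower thallium flux fluorescence means stronger hERG block; nearly all actives have a fitted effect of over 50% in size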
# In short: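 Cells were infected with hERG-BacMam virus for 4 hrs at room temperature, grown overnight, then seeded at 2000/well. After dye loading and roughly 10 min compound treatment, thallium influx was triggered and fluorescence recorded.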
# [25] = qHTS assay for small molecule agonists of the antioxidant response element (ARE) signaling pathway (AID 651741; active means well fitted activation curve with a large enough effect in the signal ratio; the % refers to the signal ratio; further: potency means the concentration at half of the fitted maximal effect)
# In short: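 Agonist activity is measured as ARE-driven beta-lactamase expression in a stable HepG2 reporter line, using 16 h compound treatment at 37 C and a FRET substrate fluorescence readout after 2 h.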
# [26] = qHTS assay for small molecule activators of the nuclear factor-kappa B (NF-kB) signaling pathway (AID 651749; active means well fitted activation curve with a large enough effect in the signal ratio; the % refers to the signal ratio; further: series mostly up to about 77 µM; % of control where 0% means no effect); conditions: NF-kB-bla ME-180 cells, beta-lactamase FRET ratio, 16 h; active compounds read high
# In short: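 FRET-based beta-lactamase detection in ME-180 cells reports NF-kB response-element-driven transcription following overnight (16 hr) compound treatment.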
# [27] = qHTS assay for environmental chemicals that activate the Aryl hydrocarbon Receptor (AhR) signaling pathway (AID 651777); conditions: 1A2-DRE human hepatoma cells, luciferase, 24 h; activation: active compounds read high; further: % of control where 0% means no effect; nearly all actives have a fitted effect of over 15% in size
# In short: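 Human hepatoma 1A2-DRE cells, stably carrying a dioxin response element and CYP1A2 promoter driving luciferase, were exposed to compounds for 24 hr at 37 C and 5% CO2. Luciferase signal was then read after 30 min One-Glo at room temperature.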
# [28] = target: Peroxisome proliferator-activated receptor alpha (Homo sapiens) (UniProt Q07869); assay: qHTS assay for small molecule agonists of the peroxisome proliferator-activated receptor alpha (PPARalpha) signaling pathway (AID 651778); conditions: PathHunter PPARalpha complementation, chemiluminescence, 6 h; max response: active compounds read high; further: % of control where 0% means no effect
# In short: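 Chemiluminescence from complemented enzyme reported PPARalpha activation in cells after 6 hr of compound treatment at 37 C. The detection reagent was incubated for 60 min at room temperature, and compounds were scored as agonists.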
# [29] = qHTS assay for small molecule agonists of the antioxidant response element (ARE) signaling pathway measured by Nrf2-dependant transcriptional activity - cell viability counter screen (AID 720653; active means well fitted curve in the direction sought with a large enough effect in the repeat runs; an effect the other way counts as inactive or inconclusive; further: on the % scale 0 is the no-effect control and ±100 the full control effect); conditions: ARE-bla HepG2 viability, CellTiter-Glo ATP luminescence, 16 h; max response: active compounds read low
# In short: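 Cytotoxicity counter screen: intracellular ATP quantified by CellTiter-Glo luminescence in the same ARE-bla HepG2 plates, after 16 h compound exposure and a 2 h beta-lactamase substrate step.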
# [30] = qHTS assay for cell viability of HEK293 cells (AID 743288); conditions: ATP luminescence (CellTiter-Glo), 18 h; max response: active compounds read low
# In short: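 Quantitative high-throughput screen: compounds were pinned onto parental HEK293 cells (2,000 per well) after a minimum 5 h settling at 37 C, incubated 18 h at 37 C, and intracellular ATP measured by luciferase luminescence.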
# [31] = qHTS assay for cell viability of the p53RE-bla HCT-116 cell line (AID 743292)
# In short: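 CellSensor p53RE-bla HCT-116 cells, 4,000/well, preincubated 5 h at 37 C, then exposed to compounds in DMSO for 16 h at 37 C. Viability read as CellTiter-Glo luminescence (intracellular ATP) after 30 min at room temperature.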
# [32] = target: Nuclear receptor subfamily 1 group I member 2 (Rattus norvegicus) (UniProt Q9R1A7); assay: qHTS assay for small molecule activators of the rat pregnane X receptor (rPXR) signaling pathway (AID 651751; call rule not given here; further: 0% is about no effect); conditions: rPXR reporter cells, luciferase (One-Glo), 24 h
# [33] = qHTS assay for small molecule activators of the human pregnane X receptor (PXR) signaling pathway (AID 720659; call rule not given here; further: 0% is about no effect)
# Sequence of Peroxisome proliferator-activated receptor alpha (Homo sapiens) (Q07869 whole entry, looked up): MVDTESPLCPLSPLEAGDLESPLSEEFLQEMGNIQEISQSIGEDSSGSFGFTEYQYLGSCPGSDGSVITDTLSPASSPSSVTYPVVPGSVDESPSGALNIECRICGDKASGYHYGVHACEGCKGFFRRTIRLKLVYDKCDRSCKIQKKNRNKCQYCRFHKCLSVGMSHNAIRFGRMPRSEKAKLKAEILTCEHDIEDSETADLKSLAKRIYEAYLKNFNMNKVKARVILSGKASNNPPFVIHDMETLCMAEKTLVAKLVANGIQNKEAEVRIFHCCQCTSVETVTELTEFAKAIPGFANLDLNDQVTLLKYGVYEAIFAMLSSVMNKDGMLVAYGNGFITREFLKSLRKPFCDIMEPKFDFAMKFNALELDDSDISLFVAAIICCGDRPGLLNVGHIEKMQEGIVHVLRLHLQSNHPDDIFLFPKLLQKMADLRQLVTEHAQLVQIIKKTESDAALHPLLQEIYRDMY
# Sequence of Nuclear receptor subfamily 1 group I member 2 (Rattus norvegicus) (Q9R1A7 whole entry, looked up): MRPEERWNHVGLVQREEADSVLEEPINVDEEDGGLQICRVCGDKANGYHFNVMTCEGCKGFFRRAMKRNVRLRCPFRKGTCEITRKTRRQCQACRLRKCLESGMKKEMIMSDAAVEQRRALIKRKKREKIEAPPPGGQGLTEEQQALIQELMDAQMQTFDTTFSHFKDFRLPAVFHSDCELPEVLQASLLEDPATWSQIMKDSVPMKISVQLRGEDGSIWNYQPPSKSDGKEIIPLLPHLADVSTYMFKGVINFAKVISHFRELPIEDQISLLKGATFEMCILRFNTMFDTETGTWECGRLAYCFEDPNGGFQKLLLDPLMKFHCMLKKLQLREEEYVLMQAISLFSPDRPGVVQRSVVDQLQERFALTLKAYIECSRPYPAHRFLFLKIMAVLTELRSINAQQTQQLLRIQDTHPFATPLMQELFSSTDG
# Sequence of Voltage-gated inwardly rectifying potassium channel KCNH2 (Homo sapiens) (Q12809 whole entry, looked up): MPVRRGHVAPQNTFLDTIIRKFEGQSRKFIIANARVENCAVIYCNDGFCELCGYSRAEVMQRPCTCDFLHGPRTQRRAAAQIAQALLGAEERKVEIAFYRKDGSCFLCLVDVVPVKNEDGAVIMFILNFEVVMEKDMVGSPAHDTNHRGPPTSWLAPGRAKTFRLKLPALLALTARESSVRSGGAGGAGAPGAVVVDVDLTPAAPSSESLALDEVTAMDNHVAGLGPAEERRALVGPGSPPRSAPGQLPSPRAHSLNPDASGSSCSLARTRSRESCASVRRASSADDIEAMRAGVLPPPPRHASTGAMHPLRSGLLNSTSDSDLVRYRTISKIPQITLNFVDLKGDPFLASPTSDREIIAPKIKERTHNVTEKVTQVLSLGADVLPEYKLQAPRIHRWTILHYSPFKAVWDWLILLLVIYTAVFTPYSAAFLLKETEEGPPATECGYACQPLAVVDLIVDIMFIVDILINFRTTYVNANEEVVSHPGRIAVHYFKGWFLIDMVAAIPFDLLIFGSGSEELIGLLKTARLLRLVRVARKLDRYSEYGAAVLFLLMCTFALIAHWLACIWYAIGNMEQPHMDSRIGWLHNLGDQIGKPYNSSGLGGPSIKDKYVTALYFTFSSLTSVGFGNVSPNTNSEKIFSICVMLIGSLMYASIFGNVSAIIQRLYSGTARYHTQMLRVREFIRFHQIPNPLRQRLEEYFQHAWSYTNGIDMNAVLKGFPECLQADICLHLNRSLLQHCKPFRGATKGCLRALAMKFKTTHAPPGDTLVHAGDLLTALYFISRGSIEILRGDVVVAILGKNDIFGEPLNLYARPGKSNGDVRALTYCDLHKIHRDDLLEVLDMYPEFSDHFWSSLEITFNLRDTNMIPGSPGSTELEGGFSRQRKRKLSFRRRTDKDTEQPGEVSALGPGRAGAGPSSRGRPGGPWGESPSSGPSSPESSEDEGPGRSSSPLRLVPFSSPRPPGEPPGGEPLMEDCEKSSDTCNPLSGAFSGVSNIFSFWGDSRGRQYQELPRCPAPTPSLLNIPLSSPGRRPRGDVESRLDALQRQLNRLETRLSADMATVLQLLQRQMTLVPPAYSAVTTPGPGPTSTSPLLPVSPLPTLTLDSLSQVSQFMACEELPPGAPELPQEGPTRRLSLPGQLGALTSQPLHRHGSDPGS
# Sequence of Vitamin D3 receptor (Homo sapiens) (P11473 whole entry, looked up): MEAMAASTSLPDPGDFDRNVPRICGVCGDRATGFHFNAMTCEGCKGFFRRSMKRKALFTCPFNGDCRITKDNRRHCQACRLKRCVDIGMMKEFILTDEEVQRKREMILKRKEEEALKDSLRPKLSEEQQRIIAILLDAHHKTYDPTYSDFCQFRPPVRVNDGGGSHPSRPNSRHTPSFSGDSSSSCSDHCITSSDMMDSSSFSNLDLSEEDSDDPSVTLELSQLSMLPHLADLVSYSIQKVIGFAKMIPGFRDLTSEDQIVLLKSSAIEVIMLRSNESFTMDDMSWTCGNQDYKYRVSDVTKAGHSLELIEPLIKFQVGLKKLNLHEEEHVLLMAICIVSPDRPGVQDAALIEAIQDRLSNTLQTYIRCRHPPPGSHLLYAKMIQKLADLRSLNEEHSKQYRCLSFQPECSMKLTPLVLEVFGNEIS
# Sequence of Thyroid hormone receptor beta (Homo sapiens) (P10828 whole entry, looked up): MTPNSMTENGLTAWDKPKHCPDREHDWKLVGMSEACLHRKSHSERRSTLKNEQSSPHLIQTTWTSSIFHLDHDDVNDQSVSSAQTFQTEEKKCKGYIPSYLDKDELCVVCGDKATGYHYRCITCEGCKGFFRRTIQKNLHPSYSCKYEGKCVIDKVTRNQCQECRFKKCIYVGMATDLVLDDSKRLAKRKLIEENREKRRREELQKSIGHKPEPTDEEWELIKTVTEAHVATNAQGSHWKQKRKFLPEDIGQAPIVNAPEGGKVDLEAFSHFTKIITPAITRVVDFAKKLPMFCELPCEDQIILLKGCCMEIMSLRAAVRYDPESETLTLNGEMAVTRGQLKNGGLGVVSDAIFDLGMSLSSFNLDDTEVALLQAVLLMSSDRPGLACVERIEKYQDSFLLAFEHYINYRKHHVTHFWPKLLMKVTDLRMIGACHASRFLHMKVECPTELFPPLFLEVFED
smiles,measurement,setting,value
CNc1ccc(O)cc1,Potency,[1],6.31 µM (active)
same,Potency,[2],6.31 µM (active)
same,Potency,[3],5.01 µM (active)
same,Potency,[4],3.98 µM (active)
same,Potency,[5],3.98 µM (active)
same,Potency,[6],3.98 µM (active)
same,Potency,[7],7.94 µM (active)
same,Potency,[8],10 µM (active)
same,Potency,[9],10 µM (active)
same,Potency,[10],6.31 µM (active)
same,Potency,[11],7.94 µM (active)
same,Potency,[12],3.16 µM (active)
same,Potency,[13],6.31 µM (active)
same,Potency,[14],7.94 µM (active)
same,Potency,[15],5.01 µM (active)
same,Potency,[16],3.98 µM (active)
same,Potency,[17],3.16 µM (active)
same,Potency,[18],2.51 µM (active)
same,Potency,[19],7.94 µM (active)
same,Potency,[20],15.8 µM (active)
same,Potency,[21],25.1 µM (active)
same,outcome,[22],inactive
same,outcome,[23],inactive
same,Potency,[24],inactive
same,Potency,[25],13.3 µM (active)
same,activation,[26],-0.994%
same,activation,[27],7.98%
same,max response,[28],-6.09%
same,max response,[29],-24.5%
same,Potency,[30],35.5 µM (active)
same,Potency,[31],70.8 µM (active)
same,max response,[32],-0.134%
same,outcome,[33],inactive
